Key:
Experiment in all cases: log2 ratio of Biotin-Ahx-Ub-VS probe labelling (fragment/DMSO); higher = less target engagement (more negative = stronger competition), active = hit call of the paper (q ≤ 0.05, log2 ratio ≤ -1)
Conditions in all cases: compound concentration: 200 uM; treatment time: 3 h
USP34 = USP34 (UniProt Q70CQ2)
How it was run: (§1)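 Using Biotin-Ahx-Ub-VS at 0.5 µM final for 1 h, DUBs were labelled in HEK293T lysate (495 µg per sample) that had first been treated in triplicate with fragment at 200 µM or vehicle for 3 h. NeutrAvidin enrichment, LysC and trypsin digestion and diaPASEF LC-MS/MS followed. Spectronaut label-free quantities were global-median-normalised. Values are average log2 fragment/vehicle ratios by unpaired t-test, using proteins with ≥2 unique peptides.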

USP36 = biological target: T1, USP36 (UniProt Q9P275)
T1 sequence (whole entry): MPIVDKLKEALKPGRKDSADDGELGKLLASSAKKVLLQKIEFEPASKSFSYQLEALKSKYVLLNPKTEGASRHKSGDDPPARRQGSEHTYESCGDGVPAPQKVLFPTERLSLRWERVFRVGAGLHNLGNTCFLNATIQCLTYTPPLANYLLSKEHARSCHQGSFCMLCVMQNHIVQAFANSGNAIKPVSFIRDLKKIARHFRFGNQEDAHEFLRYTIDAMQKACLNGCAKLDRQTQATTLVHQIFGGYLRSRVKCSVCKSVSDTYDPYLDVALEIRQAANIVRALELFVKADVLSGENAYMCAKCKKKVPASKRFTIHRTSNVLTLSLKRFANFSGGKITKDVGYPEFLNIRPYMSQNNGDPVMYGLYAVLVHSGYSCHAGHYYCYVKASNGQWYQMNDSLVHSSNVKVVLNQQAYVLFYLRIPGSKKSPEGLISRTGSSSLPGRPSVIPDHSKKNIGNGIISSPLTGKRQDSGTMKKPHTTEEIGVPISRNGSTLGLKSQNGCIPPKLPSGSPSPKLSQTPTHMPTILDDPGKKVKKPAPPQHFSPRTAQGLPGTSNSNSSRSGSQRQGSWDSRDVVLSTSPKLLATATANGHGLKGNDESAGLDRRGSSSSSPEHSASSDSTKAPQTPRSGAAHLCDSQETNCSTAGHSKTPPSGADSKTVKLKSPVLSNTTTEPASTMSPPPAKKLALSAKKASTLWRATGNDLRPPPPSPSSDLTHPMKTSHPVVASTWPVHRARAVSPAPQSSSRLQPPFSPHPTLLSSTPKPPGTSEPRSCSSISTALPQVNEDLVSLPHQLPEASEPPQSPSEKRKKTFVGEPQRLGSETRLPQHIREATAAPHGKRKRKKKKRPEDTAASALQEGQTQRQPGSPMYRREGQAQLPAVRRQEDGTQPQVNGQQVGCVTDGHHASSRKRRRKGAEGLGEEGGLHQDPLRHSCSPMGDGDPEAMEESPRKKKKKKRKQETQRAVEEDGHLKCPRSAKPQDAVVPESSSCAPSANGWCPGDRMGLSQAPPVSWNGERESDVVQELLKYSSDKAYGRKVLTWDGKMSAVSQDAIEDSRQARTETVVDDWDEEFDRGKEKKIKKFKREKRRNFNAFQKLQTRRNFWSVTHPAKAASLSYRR
How it was run: as §1

USP38 = biological target: T2, USP38 (UniProt Q8NB14)
T2 sequence (whole entry): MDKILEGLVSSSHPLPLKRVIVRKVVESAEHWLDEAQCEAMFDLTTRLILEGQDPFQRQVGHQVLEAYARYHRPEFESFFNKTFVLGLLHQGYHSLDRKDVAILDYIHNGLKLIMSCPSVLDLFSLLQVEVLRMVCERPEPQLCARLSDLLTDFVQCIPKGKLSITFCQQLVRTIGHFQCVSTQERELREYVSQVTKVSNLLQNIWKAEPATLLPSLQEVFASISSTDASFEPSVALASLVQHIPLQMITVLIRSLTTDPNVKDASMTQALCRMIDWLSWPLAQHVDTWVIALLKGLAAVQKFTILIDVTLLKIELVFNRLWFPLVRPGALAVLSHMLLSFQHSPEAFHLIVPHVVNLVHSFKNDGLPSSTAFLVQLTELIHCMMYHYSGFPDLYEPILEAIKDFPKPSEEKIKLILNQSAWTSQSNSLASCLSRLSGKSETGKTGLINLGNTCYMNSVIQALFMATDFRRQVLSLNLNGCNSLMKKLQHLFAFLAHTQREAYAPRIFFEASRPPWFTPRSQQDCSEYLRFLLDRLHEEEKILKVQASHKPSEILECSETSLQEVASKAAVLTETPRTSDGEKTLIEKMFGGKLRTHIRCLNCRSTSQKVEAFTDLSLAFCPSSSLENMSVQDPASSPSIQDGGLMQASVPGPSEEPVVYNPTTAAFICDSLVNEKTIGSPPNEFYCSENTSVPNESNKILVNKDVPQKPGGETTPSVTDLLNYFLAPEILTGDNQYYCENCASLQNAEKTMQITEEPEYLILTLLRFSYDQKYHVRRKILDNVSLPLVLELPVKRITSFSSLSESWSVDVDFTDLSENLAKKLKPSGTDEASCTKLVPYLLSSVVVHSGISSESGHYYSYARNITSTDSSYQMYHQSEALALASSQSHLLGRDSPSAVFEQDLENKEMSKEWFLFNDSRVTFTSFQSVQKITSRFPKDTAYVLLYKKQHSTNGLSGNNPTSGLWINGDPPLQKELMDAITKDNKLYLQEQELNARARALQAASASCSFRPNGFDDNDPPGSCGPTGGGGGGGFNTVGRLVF
How it was run: as §1

USP39 = biological target: T3, USP39 (UniProt Q53GS9)
T3 sequence (whole entry): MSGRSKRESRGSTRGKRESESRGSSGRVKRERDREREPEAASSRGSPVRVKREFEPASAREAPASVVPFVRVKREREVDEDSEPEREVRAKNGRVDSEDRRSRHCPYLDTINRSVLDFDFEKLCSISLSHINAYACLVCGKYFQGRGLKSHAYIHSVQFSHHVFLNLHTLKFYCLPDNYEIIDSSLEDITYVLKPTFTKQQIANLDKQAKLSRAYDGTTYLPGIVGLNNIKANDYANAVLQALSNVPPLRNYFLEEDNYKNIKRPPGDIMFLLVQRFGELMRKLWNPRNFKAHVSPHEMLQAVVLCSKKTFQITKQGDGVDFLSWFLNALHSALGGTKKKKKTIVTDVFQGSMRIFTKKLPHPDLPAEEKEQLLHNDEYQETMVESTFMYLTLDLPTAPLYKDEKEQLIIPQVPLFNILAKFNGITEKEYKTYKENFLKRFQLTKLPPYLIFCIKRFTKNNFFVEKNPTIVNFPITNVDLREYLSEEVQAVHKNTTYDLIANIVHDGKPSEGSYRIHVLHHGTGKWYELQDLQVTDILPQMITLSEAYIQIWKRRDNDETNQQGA
How it was run: as §1

USP4 = biological target: T4, USP4 (UniProt Q13107)
T4 sequence (whole entry): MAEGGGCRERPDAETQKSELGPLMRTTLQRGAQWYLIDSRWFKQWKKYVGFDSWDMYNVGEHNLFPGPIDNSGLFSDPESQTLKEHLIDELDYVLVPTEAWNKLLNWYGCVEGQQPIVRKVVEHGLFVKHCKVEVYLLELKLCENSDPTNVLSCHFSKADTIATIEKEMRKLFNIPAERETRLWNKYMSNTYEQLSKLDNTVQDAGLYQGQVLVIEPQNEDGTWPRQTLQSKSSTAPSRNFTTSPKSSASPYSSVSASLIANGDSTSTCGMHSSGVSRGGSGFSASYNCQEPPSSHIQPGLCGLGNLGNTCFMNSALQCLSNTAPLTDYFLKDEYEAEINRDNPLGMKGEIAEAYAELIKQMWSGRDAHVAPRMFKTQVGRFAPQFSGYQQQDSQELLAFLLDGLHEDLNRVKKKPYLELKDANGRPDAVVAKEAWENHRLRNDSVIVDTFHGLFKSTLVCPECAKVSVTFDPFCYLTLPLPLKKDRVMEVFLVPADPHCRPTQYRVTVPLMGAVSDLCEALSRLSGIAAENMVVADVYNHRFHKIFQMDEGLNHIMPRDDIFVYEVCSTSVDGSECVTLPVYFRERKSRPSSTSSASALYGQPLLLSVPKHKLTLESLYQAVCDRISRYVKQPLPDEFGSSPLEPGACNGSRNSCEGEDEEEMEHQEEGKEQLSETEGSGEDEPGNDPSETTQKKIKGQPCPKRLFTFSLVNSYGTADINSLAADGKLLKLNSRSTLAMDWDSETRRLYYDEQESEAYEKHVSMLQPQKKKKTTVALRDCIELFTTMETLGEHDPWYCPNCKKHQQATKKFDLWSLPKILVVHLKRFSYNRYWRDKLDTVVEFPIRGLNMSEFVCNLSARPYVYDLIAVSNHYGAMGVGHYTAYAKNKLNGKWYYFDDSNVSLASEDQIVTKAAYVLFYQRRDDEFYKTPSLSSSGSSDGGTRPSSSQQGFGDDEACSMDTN
How it was run: as §1

Measured: log2 ratio of Biotin-Ahx-Ub-VS probe labelling

USP34, sequence (Q70CQ2 whole entry, the tested form may be a part): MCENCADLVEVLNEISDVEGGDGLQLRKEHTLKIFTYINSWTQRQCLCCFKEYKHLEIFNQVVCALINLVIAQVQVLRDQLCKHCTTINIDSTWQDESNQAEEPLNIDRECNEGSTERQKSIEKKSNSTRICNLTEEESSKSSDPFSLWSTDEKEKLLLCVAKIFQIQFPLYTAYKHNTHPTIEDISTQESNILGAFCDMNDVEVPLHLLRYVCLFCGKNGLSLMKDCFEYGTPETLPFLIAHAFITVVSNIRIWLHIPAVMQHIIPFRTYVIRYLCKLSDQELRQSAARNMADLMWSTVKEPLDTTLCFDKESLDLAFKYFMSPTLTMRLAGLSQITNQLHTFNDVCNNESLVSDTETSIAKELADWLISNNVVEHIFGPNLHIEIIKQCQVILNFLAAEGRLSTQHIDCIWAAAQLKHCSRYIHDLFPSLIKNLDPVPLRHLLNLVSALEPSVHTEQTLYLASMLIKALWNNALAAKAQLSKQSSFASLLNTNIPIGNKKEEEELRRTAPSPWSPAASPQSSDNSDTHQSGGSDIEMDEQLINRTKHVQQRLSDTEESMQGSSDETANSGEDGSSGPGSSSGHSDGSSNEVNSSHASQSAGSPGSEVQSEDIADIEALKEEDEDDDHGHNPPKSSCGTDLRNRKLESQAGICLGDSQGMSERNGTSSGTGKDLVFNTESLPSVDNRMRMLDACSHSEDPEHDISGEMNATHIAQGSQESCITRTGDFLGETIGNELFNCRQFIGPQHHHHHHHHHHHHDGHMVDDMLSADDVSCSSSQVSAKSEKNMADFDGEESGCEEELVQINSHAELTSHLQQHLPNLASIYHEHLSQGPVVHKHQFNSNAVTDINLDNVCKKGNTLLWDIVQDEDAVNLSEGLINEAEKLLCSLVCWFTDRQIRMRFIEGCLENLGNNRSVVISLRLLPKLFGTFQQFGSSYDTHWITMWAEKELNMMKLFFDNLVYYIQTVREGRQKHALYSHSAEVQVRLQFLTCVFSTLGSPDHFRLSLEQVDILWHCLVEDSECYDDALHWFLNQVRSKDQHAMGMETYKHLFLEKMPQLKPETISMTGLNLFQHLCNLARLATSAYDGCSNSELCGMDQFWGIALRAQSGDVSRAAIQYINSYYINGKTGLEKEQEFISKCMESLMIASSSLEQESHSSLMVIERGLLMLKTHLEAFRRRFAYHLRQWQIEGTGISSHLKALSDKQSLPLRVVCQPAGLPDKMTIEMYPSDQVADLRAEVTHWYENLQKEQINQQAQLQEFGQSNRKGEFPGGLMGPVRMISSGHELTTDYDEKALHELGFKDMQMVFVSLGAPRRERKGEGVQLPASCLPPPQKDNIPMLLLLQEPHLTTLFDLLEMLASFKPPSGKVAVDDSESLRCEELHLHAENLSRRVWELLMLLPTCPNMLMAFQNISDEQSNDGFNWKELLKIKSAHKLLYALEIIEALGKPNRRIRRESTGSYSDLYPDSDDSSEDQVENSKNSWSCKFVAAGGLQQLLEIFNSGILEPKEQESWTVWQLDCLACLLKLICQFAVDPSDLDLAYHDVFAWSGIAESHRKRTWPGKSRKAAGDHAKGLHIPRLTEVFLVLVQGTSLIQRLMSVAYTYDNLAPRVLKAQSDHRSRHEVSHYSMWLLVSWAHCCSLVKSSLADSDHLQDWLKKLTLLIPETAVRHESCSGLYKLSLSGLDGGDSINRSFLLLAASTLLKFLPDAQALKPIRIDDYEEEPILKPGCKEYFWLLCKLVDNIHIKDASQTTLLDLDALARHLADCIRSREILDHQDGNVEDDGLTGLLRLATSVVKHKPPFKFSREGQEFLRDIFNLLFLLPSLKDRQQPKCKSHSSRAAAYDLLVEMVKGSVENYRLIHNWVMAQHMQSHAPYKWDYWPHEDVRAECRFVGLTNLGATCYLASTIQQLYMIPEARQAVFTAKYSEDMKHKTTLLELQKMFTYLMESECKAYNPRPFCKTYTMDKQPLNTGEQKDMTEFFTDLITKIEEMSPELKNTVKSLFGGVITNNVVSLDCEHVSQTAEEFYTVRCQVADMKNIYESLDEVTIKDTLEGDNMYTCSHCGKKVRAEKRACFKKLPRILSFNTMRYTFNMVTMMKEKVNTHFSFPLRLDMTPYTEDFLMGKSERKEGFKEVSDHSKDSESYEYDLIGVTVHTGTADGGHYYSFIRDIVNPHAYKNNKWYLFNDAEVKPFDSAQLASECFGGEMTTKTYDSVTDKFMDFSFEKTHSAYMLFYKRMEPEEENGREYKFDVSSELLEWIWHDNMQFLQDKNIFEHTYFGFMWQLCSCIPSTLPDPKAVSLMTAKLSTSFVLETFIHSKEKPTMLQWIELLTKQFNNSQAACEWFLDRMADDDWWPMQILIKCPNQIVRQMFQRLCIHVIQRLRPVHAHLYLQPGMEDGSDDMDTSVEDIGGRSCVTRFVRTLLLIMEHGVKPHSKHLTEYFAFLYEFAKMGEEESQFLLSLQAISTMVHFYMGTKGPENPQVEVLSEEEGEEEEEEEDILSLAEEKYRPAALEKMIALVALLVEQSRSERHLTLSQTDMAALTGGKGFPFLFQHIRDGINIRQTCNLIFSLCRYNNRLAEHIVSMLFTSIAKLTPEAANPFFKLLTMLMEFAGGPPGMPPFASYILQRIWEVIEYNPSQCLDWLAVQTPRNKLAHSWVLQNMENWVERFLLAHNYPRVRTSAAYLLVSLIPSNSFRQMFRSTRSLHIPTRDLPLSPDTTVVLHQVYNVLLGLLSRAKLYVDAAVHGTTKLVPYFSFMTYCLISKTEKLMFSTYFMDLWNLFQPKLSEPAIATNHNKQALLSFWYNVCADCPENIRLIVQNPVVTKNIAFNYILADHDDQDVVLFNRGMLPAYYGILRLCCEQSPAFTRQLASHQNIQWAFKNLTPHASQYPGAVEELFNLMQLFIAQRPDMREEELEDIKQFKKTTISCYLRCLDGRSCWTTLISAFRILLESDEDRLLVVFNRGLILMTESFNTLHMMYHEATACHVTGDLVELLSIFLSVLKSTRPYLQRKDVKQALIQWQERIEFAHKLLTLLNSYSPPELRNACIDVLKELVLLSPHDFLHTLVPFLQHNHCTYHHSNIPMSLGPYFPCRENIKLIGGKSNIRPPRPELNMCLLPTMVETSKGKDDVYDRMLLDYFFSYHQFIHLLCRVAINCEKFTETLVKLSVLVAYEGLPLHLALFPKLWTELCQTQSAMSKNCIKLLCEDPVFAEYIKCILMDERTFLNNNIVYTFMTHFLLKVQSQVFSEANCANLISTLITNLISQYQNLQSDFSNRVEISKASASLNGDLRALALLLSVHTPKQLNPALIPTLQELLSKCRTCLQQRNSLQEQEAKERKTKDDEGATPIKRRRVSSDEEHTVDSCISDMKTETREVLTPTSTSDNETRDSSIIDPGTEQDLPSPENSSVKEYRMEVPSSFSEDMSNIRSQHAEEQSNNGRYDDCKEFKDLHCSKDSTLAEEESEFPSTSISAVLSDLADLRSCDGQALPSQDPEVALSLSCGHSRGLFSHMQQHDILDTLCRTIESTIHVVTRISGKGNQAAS

O=C(CCl)NC1CCC2(CC1)OCCO2
inactive: USP34 -0.314 | USP36 -0.227 | USP38 -0.0225 | USP39 0.0631 | USP4 -0.0958

From the supplement of paper PMC11732987, “Enantioselective OTUD7B fragment discovery through chemoproteomics screening and high-throughput optimisation” (Communications Chemistry, 2025)
